{
  "source": "PubChem BioAssay (Tox21)",
  "note": "Values joined by “and” are separate entries in the source; they are usually repeats but may differ in a detail not shown here. Equal entries are not always repeated. Results filed as inconclusive are left out. A call without a number means that no potency is given here. Some compounds were tested as several samples or in several runs, with calls that do not always agree. Active and inactive are the calls of the source. The call rests on the fitted dose curve; in most records, active means well fitted cell-killing curve with a large enough effect in the repeat runs; inconclusive means weak or mixed curves, or effect the other way; inactive means no such curve, though single readings can be large or run the other way.",
  "data": [
    {"assay": "qHTS assay to identify small molecule antagonists of the thyroid receptor (TR) signaling pathway - cell viability counter screen (AID 743064); further: nearly all actives have a fitted effect of over 50% in size; further: potency means the concentration at half of the fitted maximal effect", "conditions": "GH3.TRE-Luc viability, CellTiter-Fluor, 24 h; series mostly up to 70.3 µM; activity change, negative = cytotoxic: at the top concentration", "from_the_text": "National Center for Advancing Translational Sciences [NCATS]\nNIH Chemical Genomics Center [NCGC]\nU.S. Environmental Protection Agency [EPA]\nNational Institutes of Environmental Health Sciences [NIEHS]\nNational Toxicology Program [NTP]\nU.S. Food and Drug Administration [FDA]\nThyroid receptor (TR), a nuclear hormone receptor, plays an important role in development, proliferation, differentiation, metabolism, brain function, and cardiovascular system. […] To profile the Tox21 10K compound library in TR signaling, a cell-based GH3-TRE-Luc assay (GH3.TRE-Luc cell line, developed by the laboratory of Dr. Albertinka J. Murk, Wageningen University) was used to measure the inhibition of TR. GH3 (rat pituitary tumor) cells stably expressing a TR activity sensor consisting of two TR response elements and a luciferase reporter gene. The cytotoxicity of the Tox21 compound library against the GH3.TRE-Luc cell line was tested in parallel by measuring the cell viability using CellTiter-Fluor assay (Promega, Madison, WI) in the same wells.\nTox21 Assay Protocol Summary:\nGH3.TRE-Luc cells were dispensed at 1500 cells/4 uL/well into 1536-well white solid bottom plates using a Multidrop Combi dispenser (Thermo Fisher Scientific Inc., Waltham, MA). After the assay plates were incubated at 37 C for 4 hours, 23 nL of library compound or DMSO controls was transferred to the assay plates by a pintool station (Kalypsys, San Diego, CA), followed by addition of 1 ul of T3 (1 nM, final concentration in the wells) to stimulate TR transactivation. The assay plates were incubated at 37 C for 23.5 h, and then 1 uL of CellTiter-Fluor reagent (Promega, Madision, WI) of measuring cytotoxicity was added to each well using a Bioraptr Flying Reagent Dispenser (FRD) workstation (Beckman Coulter, Indianapolis, IN, USA). The plates were incubated at 37C and 5% CO2 for additional 30 min, and fluorescence intensity was measured by a ViewLux plate reader (PerkinElmer, Shelton, CT).", "values": [
      {"compound": "O=C(O)C1C(C(=O)O)C2(Cl)C(Cl)=C(Cl)C1(Cl)C2(Cl)Cl", "note": "(stereo not given)", "Potency": "inactive"},
      {"compound": "O=[N+]([O-])c1cc([As](=O)(O)O)ccc1O", "Potency": "inactive"},
      {"compound": "CC(=O)/C=C/c1ccccc1", "Potency": "inactive"},
      {"compound": "Clc1cnc(Oc2ccc(Oc3ncc(Cl)cc3Cl)cc2)c(Cl)c1", "activity change, negative = cytotoxic": "10.3% (inactive)"},
      {"compound": "CCOC(=O)CC(SP(=O)(OC)OC)C(=O)OCC", "note": "(stereo not given)", "activity change, negative = cytotoxic": "-5.31% (inactive)"},
      {"compound": "O=C(O)C(Br)Br", "Potency": "inactive"},
      {"compound": "CN(C)C(=O)Cl", "Potency": "inactive"},
      {"compound": "CNC(=O)O/N=C/C(C)(C)S(C)=O", "note": "(stereo not given)", "Potency": "inactive"},
      {"compound": "C=CC(=O)OCC(CC)CCCC", "note": "(stereo not given)", "Potency": "inactive"},
      {"compound": "Cc1ccc(N=C=O)cc1N=C=O", "Potency": "inactive"},
      {"compound": "C=CC#N", "activity change, negative = cytotoxic": "15.7% (inactive)"},
      {"compound": "OCc1ccco1", "Potency": "inactive"},
      {"compound": "Nc1cc(Cl)cc(Cl)c1", "activity change, negative = cytotoxic": "-13.8% (inactive)"},
      {"compound": "N#Cc1ccccn1", "activity change, negative = cytotoxic": "4.45% (inactive)"},
      {"compound": "CSc1nnc(C(C)(C)C)c(=O)n1N", "Potency": "inactive"},
      {"compound": "CC(C)(C)C(=O)CCl", "activity change, negative = cytotoxic": "9.42% (inactive)"},
      {"compound": "N#Cc1cccc(C#N)c1", "activity change, negative = cytotoxic": "16.4% (inactive)"},
      {"compound": "NNc1ccccc1", "Potency": "inactive"},
      {"compound": "Nc1nc(N)nc(NC2CC2)n1", "Potency": "inactive"},
      {"compound": "Cl/C=C/Cl", "Potency": "inactive"},
      {"compound": "CCSC(=O)N1CCCCCC1", "Potency": "inactive"},
      {"compound": "CC[N+](=O)[O-]", "activity change, negative = cytotoxic": "17.4% (inactive)"},
      {"compound": "CCOP(=S)(OCC)Oc1cc(C)nc(C(C)C)n1", "Potency": "inactive and 17.2 µM (active)"},
      {"compound": "O=[N+]([O-])c1ccc(Cl)cc1", "Potency": "inactive"},
      {"compound": "O=[N+]([O-])c1ccc(Cl)c(Cl)c1", "Potency": "inactive"},
      {"compound": "O=C(O)CCCc1ccc(N(CCCl)CCCl)cc1", "Potency": "61.1 µM (active)"},
      {"compound": "c1ccc2c(c1)CCCC2", "activity change, negative = cytotoxic": "14.8% [at 95 µM] (inactive)"},
      {"compound": "FC(F)(F)c1ccc(Cl)cc1", "Potency": "inactive"},
      {"compound": "C[C@H]1C(=O)O[C@@H]2CCN3CC=C(COC(=O)[C@](C)(O)[C@]1(C)O)[C@H]23", "Potency": "inactive"},
      {"compound": "[N-]=[N+]=CC(=O)OC[C@H](N)C(=O)O", "Potency": "inactive"},
      {"compound": "Oc1ccc(Cl)cc1", "Potency": "inactive"},
      {"compound": "CNC(=O)Oc1cccc2ccccc12", "Potency": "inactive"},
      {"compound": "COc1cc(-c2ccc(N)c(OC)c2)ccc1N", "Potency": "inactive and 52 µM (active)"},
      {"compound": "Cc1cccc(C)c1NC(=O)CN1CCCC1=O", "Potency": "inactive"},
      {"compound": "CCOc1ccc(N)cc1", "Potency": "inactive"},
      {"compound": "CCNc1nc(Cl)nc(NC(C)C)n1", "Potency": "inactive"},
      {"compound": "COP(=S)(OC)SCN1C(=O)c2ccccc2C1=O", "Potency": "inactive"},
      {"compound": "CC12CC1(C)C(=O)N(c1cc(Cl)cc(Cl)c1)C2=O", "note": "(stereo not given)", "activity change, negative = cytotoxic": "-0.226% (inactive)"},
      {"compound": "N#CN=C(N)N", "activity change, negative = cytotoxic": "2.77% (inactive)"},
      {"compound": "CNCC(O)c1ccc(O)cc1", "note": "(stereo not given)", "Potency": "inactive"}
    ]}
  ]
}
